FBW7 activator: activators of human E3 ligase FBW7 | Q969H0 | AlphaScreen FBW7–phospho-cyclin E peptide binding, activator screen | normalized activity (activation), % at 26.1 µM | 650,000 tested, 0.13% active | AID 1259310; in the data active means normalized activity above about 1.9%;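 further: purified mutant Fbw7 with reduced substrate affinity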
MITF primary: human MITF inhibition, primary screen. 650,000 tested, 0.91% active. AID 1259374. O75030. AlphaScreen MITF homodimerization, bead proximity signal. inhibition, % at 2.6 µM; in the data active means inhibition above about 50%;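 further: 0% = vehicle wells with protein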
TEAD-YAP block: TEAD-YAP interaction inhibition | HEK-TIYL cells, TEAD-Gal4/YAP UAS-luciferase luminescence | inhibition, % at 9.12 µM | 640,000 tested, 1.4% active | AID 1259422; in the data active means inhibition above about 32%;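 further: 0% = median of test compound wells and 100% = reference inhibitor wells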
GPR151 ag: activates the human receptor GPR151. PathHunter beta-arrestin GPR151 cells, luminescence. activation, % at 11.2 µM. 650,000 tested, 1% active. AID 1508602; in the data active means activation above about 4.9%;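 further: 0% = median of compound wells and 100% = cells with positive control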
Target sequence (Q8TDV0 whole entry, looked up): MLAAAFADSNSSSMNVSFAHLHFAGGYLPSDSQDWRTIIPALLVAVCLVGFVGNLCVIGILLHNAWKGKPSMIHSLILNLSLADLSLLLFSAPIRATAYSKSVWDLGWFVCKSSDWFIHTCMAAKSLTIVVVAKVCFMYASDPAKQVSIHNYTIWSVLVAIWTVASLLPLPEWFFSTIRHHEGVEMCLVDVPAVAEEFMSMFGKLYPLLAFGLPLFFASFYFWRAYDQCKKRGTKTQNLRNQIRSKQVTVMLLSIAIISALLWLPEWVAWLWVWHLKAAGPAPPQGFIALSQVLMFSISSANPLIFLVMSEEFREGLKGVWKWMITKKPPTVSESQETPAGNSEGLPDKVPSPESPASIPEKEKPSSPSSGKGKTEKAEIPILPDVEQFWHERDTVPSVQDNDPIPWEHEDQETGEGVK
* hit, by the source's call. An excerpt weighted towards active compounds, which were near 3.4% of everything screened.

SMILES	FBW7 activator	MITF primary	TEAD-YAP block	GPR151 ag
COc1ccc2cc3c(N)nn(C(=O)c4ccccc4C)c3nc2c1	-0.1	-1.5	44.5*	0.1
O=C(CCl)Nc1ccc(OC(F)(F)F)cc1	-0.1	6.3	34.2*	-0.2
CCOc1c(Cl)cc(C(=O)OCC(=O)N2c3ccccc3NC(=O)C2(C)C)cc1OC	0.1	14.2	32.4*	-0.7
OCCC1CCCCN1c1ccnc2c(-c3ccc4c(c3)OCO4)cnn12 (configuration not stated)	-0.2	4.5	42.6*	-0.3
COc1cccc(/C=N/Nc2nnc(C)n2N)c1O	-0.3	11.1	-1.0	-1.0
Oc1ccc(/C=N/Nc2nc3ccccc3[nH]2)c(O)c1	-0.5	65.3*	16.4	-0.7
COc1ccccc1NC(=O)Cn1cnc2sc(C)c(S(=O)(=O)N3CCOCC3)c2c1=O	-0.5	-2.3	-9.8	0.9
Cc1cccc2c1[nH]c1nc(N/N=C\c3c[nH]c4ccccc34)nnc12	0.1	-1.5	43.7*	-0.8
COc1ccccc1C(=O)NC(=S)Nc1ccc2[nH]c(=O)[nH]c2c1	0.0	-10.0	-46.6	-0.9
CSc1cccc(NC(=O)C2C3C=CC4(O3)C2C(=O)N(CCCN2CCC(C)CC2)C4C(=O)NC2CCCCC2)c1 (configuration not stated)	0.2	16.4	-11.7	1.4
CC(C)NC(=O)N1CCC(c2nnc(C(C)C)o2)CC1	0.2	-9.3	-3.9	-0.9
COc1ccc(OC)c(N2C(=O)C3CC(C)=C(C)CC3C2=O)c1 (configuration not stated)	0.0	4.5	-0.9	-1.2
CCN1C=C(C(=O)OC)C(c2cccc(OCc3ccccc3)c2)C(C(=O)OC)=C1	2.0*	3.5	-2.2	1.5
N#Cc1cccc(NC(=O)C[n+]2c(N)sc3ccc4ccccc4c32)c1	0.1	-1.8	43.1*	0.2
O=C(NC1CC1)c1ccc(-c2nc(NC3CC3)c3ncn(-c4ccccc4)c3n2)cc1	0.2	-13.6	33.4*	-0.2
c1ccc(CN2CCC(Nc3nc(NC4CC4)c4ncn(-c5ccsc5)c4n3)CC2)cc1	0.0	-7.1	36.0*	0.4
COc1cccc(OC)c1C(=O)Nc1nc2ccc3sc(C)nc3c2s1	0.0	11.8	-7.9	-0.9
COc1ccc(C(=O)NC2CC2)cc1OC1CCN(C2CCCCCC2)CC1	-0.3	2.9	-0.4	-0.4
CN(C)c1ccc(NC(=O)COC(=O)C2=NNC(=O)CC2)cc1	0.3	3.9	2.9	0.0
O=C(Nc1cccc(C(F)(F)F)c1)c1cc([N+](=O)[O-])ccc1Cl	0.6	22.3	51.6*	3.1
CN(C)CC#CCOC(c1ccccc1)c1ccccc1	-0.2	4.8	-0.6	-0.8
COc1ccc(OC)c(NC(=O)CCc2c(C)nc3nc[nH]n3c2=O)c1	-0.1	12.1	16.9	0.2
CCCNc1ccc2ncc(-c3cccc(C(C)=O)c3)n2n1	0.1	-15.5	34.2*	0.1
COc1cc(/C=N/Nc2snc(SC)c2C#N)cc(OC)c1OC	0.1	2.4	33.7*	-0.5
CN(C)C(=O)C(=O)c1c[nH]c2ccc(Nc3cc(Nc4ccccn4)c(C(F)(F)F)cn3)cc12	0.2	12.3	-5.2	2.0
SMILES	FBW7 activator	MITF primary	TEAD-YAP block	GPR151 ag
C(=N\Nc1nc(-c2ccccc2)cs1)/c1ccccn1	-0.5	1.8	-22.3	-1.4
CC(C)CC(=O)Nc1ccc(-c2nc3cccnc3s2)cc1	0.0	15.6	53.8*	-3.2
O=C(NCc1nc(-c2ccncc2)n[nH]1)C1CCCC1	-0.3	-9.7	-0.1	-0.1
c1ccc(CNc2ccnc(Nc3ccc(N4CCOCC4)cc3)c2)cc1	-0.7	9.0	33.7*	1.2
COc1ccccc1C(NC(C)=O)c1ccc2cccnc2c1O (configuration not stated)	-1.8	57.0*	33.2*	-1.8
Cc1ccc(-c2cccc3cnc(Nc4cccc(C(=O)N5CCOCC5)c4)nc23)cn1	1.4	39.9	32.4*	-0.9
COc1ccc(N2CCN(c3ccc(NC(=O)c4cccs4)cc3C#N)CC2)cc1	-0.1	12.4	2.2	1.0
Cc1ccc2nc3c(cc(C(N)=O)c(=N)n3CCc3ccccc3)c(=O)n2c1	-0.1	5.1	39.5*	-1.3
CC(=O)NC(c1ccc(C)cc1)c1ccc2cccnc2c1O (configuration not stated)	-1.7	50.9*	85.3*	-1.0
COc1cc(C(=O)NN2C(=O)c3ccccc3C2=O)cc(OC)c1OC	-0.1	-1.7	52.5*	-0.3
O=C(Nc1ccc(Cl)c(C(=O)O)c1)c1ccc([N+](=O)[O-])cc1	0.1	19.0	-8.0	-0.4
